Structures are written as SMILES. The source made the active and inactive calls. The calls were made as follows: active = hit-call score of the fitted dose curve at least 0.9, where 1 is the maximum; inactive = score below 0.9.

The AC50 is the midpoint of the concentration-response curve, whichever way the signal moves.

Read-out in the first experiment: Pyruvate Dehydrogenase Kinase 4 (PDK4), PDK4 (gene 5166)
As to the kind of experiment: LTEA_HepaRG_PDK4: Life Technologies and Expression Analysis (LTEA) Assay for Pyruvate Dehydrogenase Kinase 4 (PDK4) using HepaRG (AID 2283525). The conditions noted are these: mRNA level, 48 h; actives raise or lower the signal. The essentials: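 HepaRG (human liver line), 48 h chemical exposure, 8-pt half-log CRC top 100 uM, 0.5% DMSO vehicle, duplicates. Readout: TaqMan qRT-PCR of PDK4 mRNA, housekeeping-normalized; gain/loss fit relative to DMSO baseline.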
As to `CCNc1nc(N)nc(Cl)n1`, the call was inactive.
Consider `CCCN(CCC)C(=O)SCC`, for which the result was inactive.
As for `CC1(C)C(C=C(Cl)Cl)C1C(=O)OCc1cccc(Oc2ccccc2)c1` (centres undefined), the molecule was called inactive.
Still for that read-out and setting: to `Cc1nn(C)c(Oc2ccccc2)c1C=NOCc1ccc(C(=O)OC(C)(C)C)cc1` belongs “inactive”.
Same read-out and setting: then `CCOC(=O)COc1cc(-n2ncc(C(F)(F)F)c(C)c2=O)c(F)cc1Cl`, with “inactive”.
Same read-out and setting: then `c1ccc(Nc2ccccc2)cc1`, with “inactive”.
With `N#CSCSc1nc2ccccc2s1`, the AC50 was 32.9 µM (active).
For the molecule `CCCCC(CC)CN1C(=O)C2C3C=CC(C3)C2C1=O` (centres undefined), the AC50 is 81.3 µM (active).
As for `CC(=O)S[C@@H]1CC2=CC(=O)CC[C@]2(C)[C@H]2CC[C@@]3(C)[C@@H](CC[C@@]34CCC(=O)O4)[C@H]12`, the half-maximal activity concentration (AC50) was 50 µM (active).
`CCCCOC(=O)C(C)Oc1ccc(Oc2ccc(C(F)(F)F)cn2)cc1` (centres undefined): the molecule was classed as inactive.
On to `CC(C)CCCCCCc1ccc(O)cc1`, for which the outcome was inactive.
For the molecule `CCCOC(=O)NCCCN(C)C`, the molecule was classed as inactive.
In the case of `O=C(O)C1(C(=O)Nc2ccc(Cl)cc2Cl)CC1`, the concentration at half-maximal activity (AC50) was 7.18 µM (active).
Consider `CCOC(=O)NCCOc1ccc(Oc2ccccc2)cc1`, for which the outcome was inactive.
As for `O=C(c1ccc(O)cc1O)c1ccc(O)cc1O`, the result was inactive.
Still for that read-out and setting: to `CCOC(=O)c1ccc(O)cc1` belongs “inactive”.
In the case of `CN(C)C(=O)Nc1ccc(Cl)c(Cl)c1`, the molecule was called inactive.
As to `C#C[C@]1(O)CC[C@H]2[C@@H]3CCC4=CC(=O)CC[C@@H]4[C@H]3CC[C@@]21CC`, the AC50 was 0.442 µM (active).
As for `CC(C)(C)[C@@H](O)[C@@H](Cc1ccc(Cl)cc1)n1cncn1`, the call was inactive.
For the molecule `CSC(=O)c1cccc2nnsc12`, the result was inactive.
For the molecule `CCC(C)OC(=O)N1CCCCC1CCO` (centres undefined), the call was inactive.
For `CCCCC(CC)COC(=O)c1ccccc1C(=O)O` (centres undefined), the AC50 was 79.9 µM (active).
On to `C[C@]12C[C@H](O)[C@H]3[C@@H](CCC4=CC(=O)CC[C@@]43C)[C@@H]1CC[C@@H]2C(=O)CO`, for which the molecule was called inactive.
In the case of `OB(O)O`, the molecule was classed as inactive.
For the molecule `Oc1ccc(C(c2ccc(O)cc2)C(Cl)(Cl)Cl)cc1`, the result was inactive.
On to `c1ccc2[nH]c(-c3cscn3)nc2c1`, for which the AC50 was 15.8 µM (active).
As to `COC(=O)c1ccccc1C(=O)O`, the molecule was called inactive.

Read-out in another experiment: succinate dehydrogenase complex iron sulfur subunit B (SDHB), SDHB (gene 6390)
Kind of experiment: LTEA_HepaRG_SDHB: Life Technologies and Expression Analysis (LTEA) Assay for succinate dehydrogenase complex iron sulfur subunit B (SDHB) using HepaRG (AID 2283528). The conditions noted are these: mRNA level, 48 h; actives raise or lower the signal. The essentials: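 A human HepaRG culture in serum-free induction medium received test chemicals for 48 h over an eight-point range capped at 100 uM. SDHB expression change was quantified by qRT-PCR.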
On to `CCNc1nc(N)nc(Cl)n1`, for which the molecule was called inactive.
Take `CCCN(CCC)C(=O)SCC`: the molecule was classed as inactive.
`CC1(C)C(C=C(Cl)Cl)C1C(=O)OCc1cccc(Oc2ccccc2)c1` (centres undefined): the call was inactive.
Same read-out and setting: to `Cc1nn(C)c(Oc2ccccc2)c1C=NOCc1ccc(C(=O)OC(C)(C)C)cc1` belongs “inactive”; to `CCOC(=O)COc1cc(-n2ncc(C(F)(F)F)c(C)c2=O)c(F)cc1Cl`, “inactive”.
Still for that read-out and setting: then `c1ccc(Nc2ccccc2)cc1`, with “inactive”; and `N#CSCSc1nc2ccccc2s1`, with “inactive”.
Still for that read-out and setting: then `CCCCC(CC)CN1C(=O)C2C3C=CC(C3)C2C1=O` (centres undefined), with “inactive”.
In the case of `CC(=O)S[C@@H]1CC2=CC(=O)CC[C@]2(C)[C@H]2CC[C@@]3(C)[C@@H](CC[C@@]34CCC(=O)O4)[C@H]12`, the call was inactive.
Same read-out and setting: to `CCCCOC(=O)C(C)Oc1ccc(Oc2ccc(C(F)(F)F)cn2)cc1` (centres undefined) belongs “inactive”; to `CC(C)CCCCCCc1ccc(O)cc1`, “inactive”.
On the same count and under the same terms, then `CCCOC(=O)NCCCN(C)C`, with “inactive”.
For the molecule `O=C(O)C1(C(=O)Nc2ccc(Cl)cc2Cl)CC1`, the AC50 is 78.4 µM (active).
Take `CCOC(=O)NCCOc1ccc(Oc2ccccc2)cc1`: the outcome was inactive.
Regarding `O=C(c1ccc(O)cc1O)c1ccc(O)cc1O`, the outcome was inactive.
Still for that read-out and setting: to `CCOC(=O)c1ccc(O)cc1` belongs “inactive”; to `CN(C)C(=O)Nc1ccc(Cl)c(Cl)c1`, “inactive”; to `C#C[C@]1(O)CC[C@H]2[C@@H]3CCC4=CC(=O)CC[C@@H]4[C@H]3CC[C@@]21CC`, “inactive”.
With `CC(C)(C)[C@@H](O)[C@@H](Cc1ccc(Cl)cc1)n1cncn1`, the outcome was inactive.
For `CSC(=O)c1cccc2nnsc12`, the call was inactive.
On the same count and under the same terms, then `CCC(C)OC(=O)N1CCCCC1CCO` (centres undefined), with “inactive”; and `CCCCC(CC)COC(=O)c1ccccc1C(=O)O` (centres undefined), with “inactive”; and `C[C@]12C[C@H](O)[C@H]3[C@@H](CCC4=CC(=O)CC[C@@]43C)[C@@H]1CC[C@@H]2C(=O)CO`, with “inactive”.
Take `OB(O)O`: the molecule was called inactive.
On to `Oc1ccc(C(c2ccc(O)cc2)C(Cl)(Cl)Cl)cc1`, for which the AC50 was 80.6 µM (active).
As to `c1ccc2[nH]c(-c3cscn3)nc2c1`, the molecule was classed as inactive.
As to `COC(=O)c1ccccc1C(=O)O`, the outcome was inactive.

Source of the values: PubChem BioAssay (EPA / NIEHS).
